Over roughly 35,000 sequences, “fluorescence intensity (a.u.)” has its median near 10,000; the highest 2% begin near 52,000. The entries come from a sample that favours the highest values as a whole.

Here are results for 54 sequences from article PMC7819943, “Rice protein-binding microarrays: a tool to detect cis-acting elements near promoter regions in rice”.

The assay addresses T1, OsWOX13 (Oryza sativa, UniProt Q5QMM3 1-267).
T1 sequence: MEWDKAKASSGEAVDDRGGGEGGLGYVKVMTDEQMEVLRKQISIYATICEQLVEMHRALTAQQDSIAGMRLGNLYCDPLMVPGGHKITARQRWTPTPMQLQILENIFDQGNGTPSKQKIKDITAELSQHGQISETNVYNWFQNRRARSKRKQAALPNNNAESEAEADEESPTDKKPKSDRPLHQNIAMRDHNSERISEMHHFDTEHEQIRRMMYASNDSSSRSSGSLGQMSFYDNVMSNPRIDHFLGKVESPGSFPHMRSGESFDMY
In words: protein-binding microarray (RPBM); PBS, 2% BSA, 51.3 ng/ul salmon testes DNA, 50 uM zinc acetate, 200 nM TF, 25 C, 1 h; high values mean tight binding. To be noted: protein: recombinant; tags: N-terminal polyhistidine and DsRed monomer fusion (pET32a); label: CyDye5-dUTP incorporated in the synthesized complementary strand; 3' TTTTT single-stranded linker to array surface; dsDNA, one strand shown. Summed up: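 Transcription factors, each fused N-terminally to a polyhistidine tag and DsRed, were expressed in E. coli BL21-CodonPlus and purified on Ni–NTA. A custom Agilent array was made double-stranded by primer extension with Cy5-dUTP and blocked with 2% BSA. It was incubated with 200 nM protein in PBS, 2% BSA, salmon testes DNA and 50 µM zinc acetate at 25 °C for 1 h, then washed. The binding signal is per-feature fluorescence intensity (arbitrary units) read on an Axon 4000B scanner.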
On to “CCTCGCGCGCAGATAATTATCACAACTTATGGGGAGCTTGCGGAGTCACCTAGTGCAG”, for which the binding signal was 3290 fluorescence intensity (a.u.). With “CTCATTAATCTTGCTCATTAATCTTGCAATTAATCCAGAACGGAGTCACCTAGTGCAG” the figure was 4900 fluorescence intensity (a.u.); with “CACTTCTGTACTTGGCGTGATTGGGCCGCGGACCGGTAGACGGAGTCACCTAGTGCAG”, 3750 fluorescence intensity (a.u.); with “GTTTAGGACCTTTGATTTGTTGGTGACAGAACCCAAGGCGCGGAGTCACCTAGTGCAG”, 6360 fluorescence intensity (a.u.).

Turning to “TAAGGCAGAAAACCAAGGCCTTGACATTTCTTTTAGGACACGGAGTCACCTAGTGCAG”, the binding signal was 65000 fluorescence intensity (a.u.). With “AGTAATTTAAACACGAAAACATTTCTTATTGACAAGAATACGGAGTCACCTAGTGCAG” the figure was 4230 fluorescence intensity (a.u.). With “TAAAATAAATCAAATTAATACAAGTGAGATATCTTAGTAACGGAGTCACCTAGTGCAG” the figure was 6480 fluorescence intensity (a.u.); with “TGGCTCTGATCCATCAATTAGGATTTGCCAGTGCCTCTCCCGGAGTCACCTAGTGCAG”, 5390 fluorescence intensity (a.u.). With “GAAGGATTGAGATATGATTGATTATTATATCATATACTCTCGGAGTCACCTAGTGCAG” the figure was 55000 fluorescence intensity (a.u.); with “TAGAAGATAGATTGATTGATTGATATATACTATCTCTATACGGAGTCACCTAGTGCAG”, 52600 fluorescence intensity (a.u.). On to “AATATATTGACATTGATATCTTATAAAGAGCCTATAGATACGGAGTCACCTAGTGCAG”, for which the binding signal was 5820 fluorescence intensity (a.u.). With “TCATATGATTAGGATATATCACATCTCATTATATTATATGCGGAGTCACCTAGTGCAG” the figure was 17800 fluorescence intensity (a.u.); with “AAGAAGAATCTATCTATCTATCTATCTATCAATCTCTATACGGAGTCACCTAGTGCAG”, 3320 fluorescence intensity (a.u.). As for “TTTGGGATTATTATAATCTAGATTATTGAGTCATATTACTCGGAGTCACCTAGTGCAG”, the binding signal is 10300 fluorescence intensity (a.u.). With “TCCACAATTTGCTAATCATATTTCTGTTGATAATGATAATCGGAGTCACCTAGTGCAG” the figure was 7820 fluorescence intensity (a.u.); with “GAAGATTGAGCTCTGCAGCAACAACCCAAACACACAAAGCCGGAGTCACCTAGTGCAG”, 3290 fluorescence intensity (a.u.).

For the sequence “CATAGGATCAATTTAATATATTGACATGCCATTAGGCCATCGGAGTCACCTAGTGCAG”, the binding signal is 10600 fluorescence intensity (a.u.). Regarding “CTTTACAATTAATACATGTTCCACTTGTCTCTCTCACAGACGGAGTCACCTAGTGCAG”, the binding signal was 4970 fluorescence intensity (a.u.). Turning to “CGTAGATTTGACCGAACAAATTGTACAGTAATGTACTAGGCGGAGTCACCTAGTGCAG”, the binding signal was 20100 fluorescence intensity (a.u.).

Regarding “ATTATACTATGATTGTACTGTAATTACATCTGTCAAATTTCGGAGTCACCTAGTGCAG”, the binding signal is 24500 fluorescence intensity (a.u.).

As to “GTGTAATTATACTATAATTGTACTGTAATTACATCTGTCACGGAGTCACCTAGTGCAG”, the binding signal was 56600 fluorescence intensity (a.u.). With “TTTACACTATAATTATATTCACTTATACATTGTAATTACACGGAGTCACCTAGTGCAG” the figure was 13800 fluorescence intensity (a.u.); with “GTGTAATTACACTACGATTGTACTGTAATTACATCTGTCACGGAGTCACCTAGTGCAG”, 29900 fluorescence intensity (a.u.). With “GTGTAATTACACTATAATTGCACTATAATTATATCTGTCACGGAGTCACCTAGTGCAG”, the binding signal is 61500 fluorescence intensity (a.u.).

On to “ACTGTAATTTTAATTATATTATTGTTACACTATAATTGCACGGAGTCACCTAGTGCAG”, for which the binding signal is 41800 fluorescence intensity (a.u.). Turning to “CTTTAAACAGTTTGAGTGAATTTAGGGGTACATATTTCTGCGGAGTCACCTAGTGCAG”, the binding signal is 6070 fluorescence intensity (a.u.).

Turning to “TTTTGCTTGATTGGTGGTCTGATGTATTTGATGAGTGCGACGGAGTCACCTAGTGCAG”, the binding signal is 31300 fluorescence intensity (a.u.). With “ACACTAACAAATCAATTTTCTCTACCCACCACTCCTGAATCGGAGTCACCTAGTGCAG” the figure was 8890 fluorescence intensity (a.u.). With “ATAATTATTTGTTTTCAGTCATGTATCTTCATCTTATACACGGAGTCACCTAGTGCAG” the figure was 6340 fluorescence intensity (a.u.). With “AATGACATGGCAATCTCACCTTGGAGGTTTGTGCTTTGAACGGAGTCACCTAGTGCAG” the figure was 4460 fluorescence intensity (a.u.); with “AAGCAATATAATTGTTTCTCTAATTAGGAGTTATACATGTCGGAGTCACCTAGTGCAG”, 19000 fluorescence intensity (a.u.); with “GGGGACATAAATCCTGATGATTTCCTCAACTTTGATCTTGCGGAGTCACCTAGTGCAG”, 3630 fluorescence intensity (a.u.). Take “AATTAATTTGTCATTAGTAAATGTTTACTGTAGCACCACACGGAGTCACCTAGTGCAG”: the binding signal was 42000 fluorescence intensity (a.u.).

In the case of “CCTAATTAATCCGTCATTAGCAAATGTTTATTGTAGCACCCGGAGTCACCTAGTGCAG”, the binding signal was 41300 fluorescence intensity (a.u.). With “CCTAATTAATCTGTCATTAGCAAATATTTATTGTAGCATCCGGAGTCACCTAGTGCAG” the figure was 47000 fluorescence intensity (a.u.); with “AGCCTAATTAATTTGTCATTAGCAAATGTTTACTGTAGCACGGAGTCACCTAGTGCAG”, 57000 fluorescence intensity (a.u.); with “TAAGCCTAATTAATTTGTCATTAGCAAATGTTTACTATAGCGGAGTCACCTAGTGCAG”, 30300 fluorescence intensity (a.u.). With “TCTAATTAATTTGTCATTAGCAAATGTTTATTGTAGCATCCGGAGTCACCTAGTGCAG” the figure was 58400 fluorescence intensity (a.u.); with “CTTGATTAATCCGTACGTCTATCAACTCAGCCCGAAACGCCGGAGTCACCTAGTGCAG”, 46200 fluorescence intensity (a.u.). For the sequence “AAGCTATTAGATTGGCTATAGATGAATTGAAGTTAGTAGTCGGAGTCACCTAGTGCAG”, the binding signal was 26100 fluorescence intensity (a.u.). With “GGCTATTAGATTGGTTATAAATGAATTGGAGCCAATAGTGCGGAGTCACCTAGTGCAG” the figure was 39100 fluorescence intensity (a.u.); with “TGAGCTATTAGATTGGTTATAGATGAATTGAAGTTAGTAGCGGAGTCACCTAGTGCAG”, 14100 fluorescence intensity (a.u.). With “CTTGAGATGATTAGACTCCTAATGTAGCTCATGATTATATCGGAGTCACCTAGTGCAG” the figure was 14400 fluorescence intensity (a.u.). With “ATTGGCTATTAGATTGGCTATAGATGAATTAGAGTTAGTACGGAGTCACCTAGTGCAG” the figure was 15400 fluorescence intensity (a.u.). As to “GAAATTATTGCTGAAATTTTGTCCTTCATAGTGTGCTGTTCGGAGTCACCTAGTGCAG”, the binding signal is 12200 fluorescence intensity (a.u.).

Turning to “CATGATTAATTTTAGGCCGGTCATTGCTCGTGTCCTTGTTCGGAGTCACCTAGTGCAG”, the binding signal was 65300 fluorescence intensity (a.u.). For “TTAGATTGGTTATAGATGAATTGGAGCTAGTAGTGGGTTGCGGAGTCACCTAGTGCAG”, the binding signal is 56200 fluorescence intensity (a.u.). With “AAACCCTTAATTGCTCATGATTTTGCCATTATAATATAGGCGGAGTCACCTAGTGCAG” the figure was 44600 fluorescence intensity (a.u.). With “GATATTAGATTGGCTATAGATGAATTGGAGTTAGTAGTGGCGGAGTCACCTAGTGCAG” the figure was 52700 fluorescence intensity (a.u.). With “ATTAGATTGACTATAGATGAATTGAAGACAGTAGTGGGCTCGGAGTCACCTAGTGCAG” the figure was 49500 fluorescence intensity (a.u.). With “ACATGATAGACTAATGAGTAGATTGTTGTCCTAATTAGCTCGGAGTCACCTAGTGCAG”, the binding signal is 54100 fluorescence intensity (a.u.). With “ATGTCATTTTAAAGTTTAATTAATTAGATAATTACCTTCTCGGAGTCACCTAGTGCAG” the figure was 17500 fluorescence intensity (a.u.). With “TCATCTAATTAATTGGCAAGGTGATATGCGTCCCTGAAAACGGAGTCACCTAGTGCAG” the figure was 39500 fluorescence intensity (a.u.); with “GACAGTTTGATTTCCTCTTGTGTTTATGCATTATTTTGTGCGGAGTCACCTAGTGCAG”, 3640 fluorescence intensity (a.u.).
